Measured values taken from the supplement of paper PMC10849652.
The full data set covers some 7,900 targets. This sample favours those with a hit. About 0.6% of all pairs of compound and target were hits. A number with no mark means an inactive call.

What was measured:
Assay in all cases: log2 fold change, soluble protein after heating vs DMSO (PISA); higher = thermal stabilisation; K562 cells, 10 uM, 30 min; active = over 0.2 and 3.5 SD of the protein, either way, in both replicates (recomputed)
[1] = compound: C1=CC=C(C=C1)[C@H](COC2=CC3=C(C=C2)NC(=O)N3)NC(=O)C4=CC=CN(C4=O)CC5=CC(=C(C=C5)F)F
How it was run: (§1)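 For each measurement, 10 μM compound was applied for 30 min to K562 cells at 2×10^6 cells/mL. Aliquots were heated for 3 min across 48°C-58°C, pooled, and extracted in PBS with 0.5% NP-40 at 4°C; the supernatant after 21,000xg for 90 min was soluble protein. This was quantified by TMTpro 16plex LC-MS/MS with channel sums equalised, and thermal stability was reported relative to control samples from duplicates, on a log2 fold-change scale.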

[2] = compound: CC1=C(SC2=C1C(=N[C@H](C3=NN=C(N32)C)CC(=O)N)C4=CC=C(C=C4)Cl)C
How it was run: as §1

[3] = compound: CC1=C2C(=CC=C1)N=C(N(C2=O)C3=CC=CC=C3C)CN4C=NC5=C(N=CN=C54)N
How it was run: as §1

[4] = compound: Cc1sc2c(c1C)C(c1ccc(Cl)cc1)=N[C@@H](CC(=O)OC(C)(C)C)c1nnc(C)n1-2
How it was run: as §1

[5] = compound: c1ccc([C@@H]2C[C@H]2NC2CCNCC2)cc1
How it was run: as §1

Chain of UniProt Q9UBV8 (Q9UBV8 whole entry, looked up): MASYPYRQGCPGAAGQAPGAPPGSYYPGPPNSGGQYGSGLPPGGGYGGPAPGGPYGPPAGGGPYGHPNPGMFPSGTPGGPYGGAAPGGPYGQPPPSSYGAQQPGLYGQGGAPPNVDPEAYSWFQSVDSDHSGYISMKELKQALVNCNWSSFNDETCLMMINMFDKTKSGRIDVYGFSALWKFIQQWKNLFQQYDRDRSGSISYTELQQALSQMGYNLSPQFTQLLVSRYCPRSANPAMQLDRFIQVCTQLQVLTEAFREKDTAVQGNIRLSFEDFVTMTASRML
Chain of UniProt Q16513 (Q16513 whole entry, looked up): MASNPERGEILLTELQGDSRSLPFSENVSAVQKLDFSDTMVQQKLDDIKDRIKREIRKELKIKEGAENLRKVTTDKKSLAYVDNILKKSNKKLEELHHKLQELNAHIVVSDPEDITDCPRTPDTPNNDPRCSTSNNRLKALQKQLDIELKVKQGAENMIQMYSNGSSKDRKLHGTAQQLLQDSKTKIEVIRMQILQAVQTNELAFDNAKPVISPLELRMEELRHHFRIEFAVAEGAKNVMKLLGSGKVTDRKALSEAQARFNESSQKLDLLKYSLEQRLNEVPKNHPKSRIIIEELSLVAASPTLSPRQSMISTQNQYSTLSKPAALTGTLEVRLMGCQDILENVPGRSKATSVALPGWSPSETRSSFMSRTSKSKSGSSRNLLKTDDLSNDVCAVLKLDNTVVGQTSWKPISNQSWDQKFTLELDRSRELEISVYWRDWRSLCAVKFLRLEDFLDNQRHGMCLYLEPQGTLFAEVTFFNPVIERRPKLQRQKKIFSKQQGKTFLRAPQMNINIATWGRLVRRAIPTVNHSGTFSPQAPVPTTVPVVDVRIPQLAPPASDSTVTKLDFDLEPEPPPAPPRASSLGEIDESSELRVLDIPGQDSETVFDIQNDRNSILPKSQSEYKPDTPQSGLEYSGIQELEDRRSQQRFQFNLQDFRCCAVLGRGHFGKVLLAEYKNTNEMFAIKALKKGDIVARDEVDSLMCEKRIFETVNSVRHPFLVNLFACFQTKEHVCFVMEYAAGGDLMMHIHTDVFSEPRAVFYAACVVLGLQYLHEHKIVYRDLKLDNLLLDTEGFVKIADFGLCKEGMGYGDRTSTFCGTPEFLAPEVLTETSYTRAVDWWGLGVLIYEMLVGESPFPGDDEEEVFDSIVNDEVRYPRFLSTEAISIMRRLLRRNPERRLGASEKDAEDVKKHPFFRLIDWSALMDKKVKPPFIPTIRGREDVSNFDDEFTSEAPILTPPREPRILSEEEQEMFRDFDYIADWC
Chain of UniProt Q16401 (Q16401 whole entry, looked up): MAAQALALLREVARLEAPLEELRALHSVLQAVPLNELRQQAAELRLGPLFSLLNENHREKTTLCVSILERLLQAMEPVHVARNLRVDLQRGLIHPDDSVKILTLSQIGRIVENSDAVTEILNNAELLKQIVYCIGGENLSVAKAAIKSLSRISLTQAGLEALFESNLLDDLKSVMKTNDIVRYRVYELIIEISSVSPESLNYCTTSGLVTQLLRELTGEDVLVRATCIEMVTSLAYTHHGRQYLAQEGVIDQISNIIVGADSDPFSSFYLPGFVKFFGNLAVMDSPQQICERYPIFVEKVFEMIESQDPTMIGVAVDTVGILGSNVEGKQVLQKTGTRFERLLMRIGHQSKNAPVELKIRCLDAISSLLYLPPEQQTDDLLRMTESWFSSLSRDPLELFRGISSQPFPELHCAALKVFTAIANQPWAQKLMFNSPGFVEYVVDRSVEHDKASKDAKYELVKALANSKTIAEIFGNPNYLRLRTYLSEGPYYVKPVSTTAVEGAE
Chain of UniProt Q5JVF3 (Q5JVF3 whole entry, looked up): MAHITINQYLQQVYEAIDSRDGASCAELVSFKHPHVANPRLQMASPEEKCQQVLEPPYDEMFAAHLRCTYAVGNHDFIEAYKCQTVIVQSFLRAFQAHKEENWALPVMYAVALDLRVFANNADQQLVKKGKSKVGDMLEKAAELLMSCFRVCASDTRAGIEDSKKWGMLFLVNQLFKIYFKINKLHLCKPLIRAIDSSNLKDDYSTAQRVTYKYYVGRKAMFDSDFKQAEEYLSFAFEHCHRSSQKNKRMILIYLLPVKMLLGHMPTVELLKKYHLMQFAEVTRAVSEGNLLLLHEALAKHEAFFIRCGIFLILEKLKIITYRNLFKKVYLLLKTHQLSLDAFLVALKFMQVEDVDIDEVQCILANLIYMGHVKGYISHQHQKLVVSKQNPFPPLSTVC
Chain of UniProt Q8IZL8 (Q8IZL8 whole entry, looked up): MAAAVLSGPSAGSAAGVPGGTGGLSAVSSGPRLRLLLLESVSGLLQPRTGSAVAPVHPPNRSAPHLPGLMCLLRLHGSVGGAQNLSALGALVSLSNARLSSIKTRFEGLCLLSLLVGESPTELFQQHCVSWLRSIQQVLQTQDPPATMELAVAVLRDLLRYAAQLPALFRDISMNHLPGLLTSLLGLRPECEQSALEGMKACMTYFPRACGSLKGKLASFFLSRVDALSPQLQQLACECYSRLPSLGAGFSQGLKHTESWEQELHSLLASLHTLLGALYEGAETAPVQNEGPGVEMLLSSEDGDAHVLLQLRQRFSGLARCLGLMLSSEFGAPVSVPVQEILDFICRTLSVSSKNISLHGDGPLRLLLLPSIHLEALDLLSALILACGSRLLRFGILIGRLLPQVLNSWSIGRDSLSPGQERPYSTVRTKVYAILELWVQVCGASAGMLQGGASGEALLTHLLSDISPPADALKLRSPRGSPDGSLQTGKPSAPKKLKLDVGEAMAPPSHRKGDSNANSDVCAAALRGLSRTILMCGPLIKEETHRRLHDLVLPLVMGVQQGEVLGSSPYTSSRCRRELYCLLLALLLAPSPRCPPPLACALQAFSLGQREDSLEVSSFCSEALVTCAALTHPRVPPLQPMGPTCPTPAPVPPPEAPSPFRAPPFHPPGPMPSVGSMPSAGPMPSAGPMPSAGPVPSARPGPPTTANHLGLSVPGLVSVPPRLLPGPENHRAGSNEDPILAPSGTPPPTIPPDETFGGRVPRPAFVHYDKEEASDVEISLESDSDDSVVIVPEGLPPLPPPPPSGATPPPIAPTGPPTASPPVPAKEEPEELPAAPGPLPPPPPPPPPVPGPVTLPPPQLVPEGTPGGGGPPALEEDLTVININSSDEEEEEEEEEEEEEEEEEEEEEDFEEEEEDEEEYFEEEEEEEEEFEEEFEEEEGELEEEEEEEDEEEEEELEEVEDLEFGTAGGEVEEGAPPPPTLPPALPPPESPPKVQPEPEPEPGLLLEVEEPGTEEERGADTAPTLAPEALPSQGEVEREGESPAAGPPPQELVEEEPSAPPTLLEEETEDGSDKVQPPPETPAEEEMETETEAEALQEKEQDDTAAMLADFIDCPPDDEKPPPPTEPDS
Chain of UniProt P53609 (P53609 whole entry, looked up): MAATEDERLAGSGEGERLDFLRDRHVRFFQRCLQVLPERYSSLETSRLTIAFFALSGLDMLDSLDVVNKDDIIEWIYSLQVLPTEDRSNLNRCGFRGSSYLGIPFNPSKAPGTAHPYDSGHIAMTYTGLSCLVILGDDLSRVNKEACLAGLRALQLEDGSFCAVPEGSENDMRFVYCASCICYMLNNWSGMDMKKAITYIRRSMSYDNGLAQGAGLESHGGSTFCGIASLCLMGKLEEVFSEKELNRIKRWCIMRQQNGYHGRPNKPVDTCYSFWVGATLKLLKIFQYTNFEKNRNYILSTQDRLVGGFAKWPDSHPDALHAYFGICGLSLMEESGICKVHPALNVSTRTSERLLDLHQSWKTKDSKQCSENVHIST
Chain of UniProt Q15366 (Q15366 whole entry, looked up): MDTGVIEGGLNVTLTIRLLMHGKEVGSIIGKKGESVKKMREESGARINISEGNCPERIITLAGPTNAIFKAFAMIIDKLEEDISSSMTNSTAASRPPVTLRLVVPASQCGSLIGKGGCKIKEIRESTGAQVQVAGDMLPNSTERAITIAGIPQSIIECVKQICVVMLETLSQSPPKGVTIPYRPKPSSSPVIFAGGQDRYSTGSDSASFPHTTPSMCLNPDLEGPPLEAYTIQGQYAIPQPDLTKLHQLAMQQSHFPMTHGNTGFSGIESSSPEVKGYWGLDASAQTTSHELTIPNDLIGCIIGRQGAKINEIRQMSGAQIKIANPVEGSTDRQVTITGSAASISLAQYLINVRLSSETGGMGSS
Chain of UniProt Q9H300 (Q9H300 whole entry, looked up): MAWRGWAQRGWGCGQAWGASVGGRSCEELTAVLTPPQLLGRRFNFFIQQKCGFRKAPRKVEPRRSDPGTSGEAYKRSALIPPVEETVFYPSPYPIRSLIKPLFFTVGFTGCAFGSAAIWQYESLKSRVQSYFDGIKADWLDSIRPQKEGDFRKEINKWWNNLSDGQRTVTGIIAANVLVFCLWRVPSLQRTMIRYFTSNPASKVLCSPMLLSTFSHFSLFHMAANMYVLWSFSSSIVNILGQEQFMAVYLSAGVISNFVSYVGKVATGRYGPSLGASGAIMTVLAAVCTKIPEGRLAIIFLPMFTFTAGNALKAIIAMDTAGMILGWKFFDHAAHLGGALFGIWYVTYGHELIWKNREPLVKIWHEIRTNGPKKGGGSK
Chain of UniProt O00628 (O00628 whole entry, looked up): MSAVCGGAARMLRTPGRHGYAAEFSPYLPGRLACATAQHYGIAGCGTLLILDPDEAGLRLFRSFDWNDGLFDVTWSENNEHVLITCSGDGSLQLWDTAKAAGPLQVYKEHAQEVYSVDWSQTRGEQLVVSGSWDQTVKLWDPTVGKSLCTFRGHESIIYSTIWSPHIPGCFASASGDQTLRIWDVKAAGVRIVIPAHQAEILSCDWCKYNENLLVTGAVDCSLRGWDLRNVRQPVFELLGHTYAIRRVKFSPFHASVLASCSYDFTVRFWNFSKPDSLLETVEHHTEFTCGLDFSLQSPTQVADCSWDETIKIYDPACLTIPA
Chain of UniProt Q15121 (Q15121 whole entry, looked up): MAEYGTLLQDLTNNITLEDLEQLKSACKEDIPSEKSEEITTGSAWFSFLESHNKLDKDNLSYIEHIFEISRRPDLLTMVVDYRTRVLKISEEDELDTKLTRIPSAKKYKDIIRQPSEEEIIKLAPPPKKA

Target | log2 fold change [1] | log2 fold change [2] | log2 fold change [3] | log2 fold change [4] | log2 fold change [5]
PIK3CB (UniProt P42338) | -0.068 | 0.014 | 0.213 (active) | -0.01 | 0.005
PATL1 (UniProt Q86TB9) | -0.019 | -0.004 | 0.095 | 0 | -0.021
PEX13 (UniProt Q92968) | -0.064 | 0.05 | 0.078 | -0.107 | 0.001
PCK2 (UniProt Q16822) | 0.051 | 0.038 | 0.057 | 0.008 | -0.038
PIP4K2B (UniProt P78356) | -0.102 | 0.018 | -0.034 | -0.038 | -0.026
PLEKHM2 (UniProt Q8IWE5) | -0.027 | 0.076 | -0.016 | 0.089 | -0.048
PNPLA8 (UniProt Q9NP80) | 0.024 | 0.031 | 0.007 | -0.006 | 0.024
PPT1 (UniProt P50897) | 0.047 | 0.021 | 0 | -0.003 | -0.003
PTPN23 (UniProt Q9H3S7) | -0.038 | 0.048 | 0.054 | 0 | 0.038
PIGH (UniProt Q14442) | 0.044 | 0.064 | 0.144 | -0.046 | -0.024
PHAX (UniProt Q9H814) | 0.014 | -0.019 | -0.015 | -0.024 | 0.022
POLR2A (UniProt P24928) | -0.014 | 0.158 | 0.031 | 0.17 | -0.059
PEA15 isoform 2 (UniProt Q15121) | -0.014 | 0.1 | 0.116 | -0.063 | -0.015
PCLAF (UniProt Q15004) | 0.055 | -0.022 | -0.045 | 0.02 | 0.07
PRKCD (UniProt Q05655) | -0.05 | 0.082 | 0.071 | 0.004 | -0.021
PDE12 (UniProt Q6L8Q7) | -0.003 | 0.059 | 0.12 | -0.05 | -0.094
PRPF3 (UniProt O43395) | -0.09 | -0.208 | 0.08 | -0.017 | 0.115
PTTG1IP (UniProt P53801) | 0.149 | -0.055 | -0.134 | 0.04 | 0.084
PLIN2 (UniProt Q99541) | -0.063 | -0.006 | 0.093 | 0.004 | 0.015
PTPN12 (UniProt Q05209) | 0.035 | 0.034 | 0.091 | 0.024 | 0.015
PPP2R5C isoform 4 (UniProt Q13362) | -0.03 | -0.003 | 0.117 | -0.019 | 0.012
POLA2 (UniProt Q14181) | -0.023 | 0.048 | 0.114 | -0.006 | 0.034
PGGT1B (UniProt P53609) | 0.025 | 0.066 | 0.051 | -0.018 | -0.004
PSMD5 (UniProt Q16401) | 0 | 0.028 | 0.006 | -0.006 | -0.001
POLD1 (UniProt P28340) | 0.017 | 0.019 | 0.094 | 0.048 | 0
PIP4K2C (UniProt Q8TBX8) | -0.148 | 0.034 | 0.05 | -0.029 | -0.042
PIGG (UniProt Q5H8A4) | 0.12 | 0.031 | -0.091 | 0.006 | -0.003

Target | log2 fold change [1] | log2 fold change [2] | log2 fold change [3] | log2 fold change [4] | log2 fold change [5]
PKN2 (UniProt Q16513) | -0.075 | 0.103 | 0.066 | 0.029 | 0.044
PKM (UniProt P14618) | -0.008 | 0.032 | 0.004 | -0.005 | 0.026
PITRM1 isoform 2 (UniProt Q5JRX3) | 0.064 | -0.08 | 0.048 | -0.083 | 0
PCNT (UniProt O95613) | 0.037 | -0.067 | 0.11 | 0.064 | 0.105
PRMT8 (UniProt Q9NR22) | -0.002 | 0.133 | 0.046 | -0.028 | -0.015
PEF1 (UniProt Q9UBV8) | 0.01 | 0.185 | 0.047 | -0.178 | -0.014
PSME4 (UniProt Q14997) | -0.041 | 0.017 | 0.017 | -0.025 | -0.048
PTRHD1 (UniProt Q6GMV3) | -0.002 | 0.056 | 0.046 | -0.073 | 0.033
PDIK1L (UniProt Q8N165) | -0.255 | 0.001 | 0.044 | 0.062 | -0.005
PRKACB isoform 2 (UniProt P22694) | -0.06 | 0.021 | 0.032 | -0.038 | 0.003
PCYT1B (UniProt Q9Y5K3) | -0.063 | -0.003 | 0.022 | 0.042 | 0.034
PPM1G (UniProt O15355) | -0.139 | 0.025 | 0.081 | 0.002 | -0.089
PSMA3 (UniProt P25788) | 0.051 | -0.062 | -0.022 | -0.036 | -0.029
PELP1 (UniProt Q8IZL8) | 0 | 0.006 | -0.028 | -0.044 | -0.013
PRCP (UniProt P42785) | 0.023 | -0.036 | -0.061 | 0.018 | 0.062
PEX7 (UniProt O00628) | -0.371 (active) | 0.035 | 0.136 | 0.021 | -0.03
PEX16 isoform 2 (UniProt Q9Y5Y5) | -0.01 | 0.095 | 0.087 | -0.031 | -0.048
POMP (UniProt Q9Y244) | -0.101 | -0.077 | -0.069 | -0.018 | -0.009
PRKCB isoform 2 (UniProt P05771) | -0.034 | 0.028 | 0.053 | 0.027 | -0.008
PARL (UniProt Q9H300) | 0.017 | -0.017 | 0.045 | 0.028 | 0.031
PCBP2 isoform 3 (UniProt Q15366) | -0.051 | 0.016 | 0.055 | -0.029 | 0.005
PYGL (UniProt P06737) | 0.006 | 0.047 | 0.026 | 0.006 | -0.032
PCYT1A (UniProt P49585) | -0.035 | 0.005 | 0.056 | -0.012 | 0.019
PRIM1 (UniProt P49642) | -0.149 | -0.033 | 0.053 | 0.033 | 0.01
PCID2 (UniProt Q5JVF3) | -0.18 | 0.057 | 0.159 | 0.033 | -0.071
PDE2A (UniProt O00408) | 0.079 | 0.08 | 0.16 | -0.024 | 0.065
